Only a selection was taken, and hits are over-represented in it overall. No count for the full screen is at hand. Where only a bound is given, the exact number is not on record here.

The test has as its system T1, Caupolican (Caup) homeodomain DNA-binding domain.
T1 sequence: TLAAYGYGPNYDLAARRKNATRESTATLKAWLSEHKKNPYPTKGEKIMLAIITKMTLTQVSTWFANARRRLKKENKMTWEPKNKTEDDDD
The experiment in a line: PBM E-score (8-mer, recovered from the published 9-mer minima) (E-score (dimensionless, -0.5 to 0.5)); Drosophila protein; higher = stronger relative binding preference, active = 0.31 or more. The method, then:
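Protein binding microarray (PBM): in vitro transcribed/translated Caupolican (Caup) homeodomain DNA-binding domain (residues 214-303) applied at 100 nM to a universal 8-mer PBM array (Agilent AMADID 015681). The 8-mer enrichment score (E-score, range -0.5 to 0.5) was computed, and each 9-mer score is the minimum E-score of its two constituent 8-mers. The E-score is the same for a 9-mer and its reverse complement; 0.31 is the stated binding threshold.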
As for CGCAGGAA, the “PBM E-score” value is -0.134 (inactive).
The result for CGTCTTGA reads -0.0138 (inactive); that for ATCCCGAC, -0.0204 (inactive).
Take CATGTTAA: the “PBM E-score” value was 0.446 (active).
Next, ACTAGCCA: 0.0322 (inactive); TGTAACAA: 0.405 (active).
ATTTCCTG: the “PBM E-score” value is 0.0432 (inactive).
Consider AAAATGTC, for which the “PBM E-score” value is 0.217 (inactive).
For ATGTTAAG, the “PBM E-score” value is 0.283 (inactive).
In the case of AGGAACAC, the “PBM E-score” value is 0.193 (inactive).
For the sequence CTGACAAG, the “PBM E-score” value is 0.341 (active).
As for AAACATCG, the “PBM E-score” value is 0.217 (inactive).
Next, TGACACAA: 0.259 (inactive).
TCCATGCA: the “PBM E-score” value is -0.0253 (inactive).
Next, GAAGTACA: 0.269 (inactive).
As to GACCGCAC, the “PBM E-score” value was -0.162 (inactive).
For the sequence GCGTGTGA, the “PBM E-score” value is 0.0667 (inactive).
Consider CCACAGGA, for which the “PBM E-score” value was -0.0146 (inactive).
Next, AAGATCGA: 0.0302 (inactive); CCAGTACA: 0.3 (inactive).
The result for CAATAGCC reads 0.0422 (inactive); that for AGATGTCC, 0.234 (inactive); that for CATGTTAG, 0.408 (active).
Next, GGCCGCGA: -0.26 (inactive); CCTGTAAA: 0.131 (inactive).
Take AACAGGGG: the “PBM E-score” value was 0.0757 (inactive).
Next, TCATGACA: 0.313 (active); CTCGACAC: 0.105 (inactive); CTGTGTAC: 0.272 (inactive).
Next, AGAGCAAG: 0.0346 (inactive); ATGTTAGG: 0.219 (inactive); ACGGCAGT: -0.0873 (inactive).
Next, CCGGAAAG: -0.15 (inactive); AGGTAGAA: 0.0148 (inactive).
Take CTCCGTGA: the “PBM E-score” value was -0.0581 (inactive).
The result for AGTAACAG reads 0.19 (inactive).
The result for AAGTTATG reads 0.185 (inactive).
For the sequence TAGCAAGA, the “PBM E-score” value was 0.142 (inactive).
The result for GTCATTTA reads 0.184 (inactive); that for CACTTACA, 0.243 (inactive).
For TGTTGTAA, the “PBM E-score” value was 0.377 (active).
As for CTAACACA, the “PBM E-score” value was 0.276 (inactive).
The result for TAATTATA reads 0.234 (inactive).
Next, GTTGTATA: 0.347 (active); CTAACGAG: 0.0026 (inactive); AGTGTAAC: 0.2 (inactive).
Next, ATGTCGCC: 0.208 (inactive); CCCACCTA: -0.1 (inactive).
Take AAGGTACC: the “PBM E-score” value is -0.127 (inactive).
The result for CTGTCAAA reads 0.164 (inactive).
TAAGTACA: the “PBM E-score” value was 0.332 (active).
Next, CGTACAGA: 0.142 (inactive).
Next, CGTTGTTA: 0.305 (inactive).
On to GTGCTCCA, for which the “PBM E-score” value is -0.0875 (inactive).
Next, ACGATGTC: 0.261 (inactive); AGGACAAG: 0.254 (inactive); AAATCCAG: 0.0354 (inactive).
Next, ATCCATGA: 0.0343 (inactive); GATTCGGC: -0.0366 (inactive); AAGATGGC: -0.0976 (inactive).
Take CGAACGAC: the “PBM E-score” value was 0.0606 (inactive).
As to CTTTCCTA, the “PBM E-score” value is -0.094 (inactive).
Consider GTTCCCAA, for which the “PBM E-score” value is -0.045 (inactive).
The result for ATCAAAGC reads -0.0471 (inactive); that for ATACACGG, 0.299 (inactive); that for GCGGTTCA, -0.101 (inactive).
Next, TCGTACAA: ≥ 0.37 (active); AACAACAT: 0.409 (active).
The result for TAACACGA reads 0.323 (active); that for CACATCAA, 0.0655 (inactive).
As to AACAAGCT, the “PBM E-score” value is 0.312 (active).
Regarding AATTACAA, the “PBM E-score” value was 0.396 (active).
Regarding CTGTTCAC, the “PBM E-score” value is 0.147 (inactive).
The result for ACAAATGT reads ≥ 0.311 (active).
The result for ACCTGTCT reads 0.144 (inactive).
Next, AAGGGCGC: -0.172 (inactive).
In the case of CAAAGTAC, the “PBM E-score” value is 0.172 (inactive).
With GCATGGCA, the “PBM E-score” value was -0.0563 (inactive).

Values taken from the supplement of paper PMC3724861.
